# From PubChem BioAssay
# Activity calls are given as the source filed them.
# Assays:
# [1] = E. coli DRC41 culture turbidity changes, primary screen, E. coli filamentation inducer project, strain DRC41, OD650, 48 h (AID 1152);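 further: E. coli MC1000 strain DRC41 lacking acrAB efflux pump and sulA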; settings: E. coli DRC41 (acrAB sulA), higher = more signal, called active from +8 up or from −8 down
# [2] = small-molecule binders of probe aLefty1, primary screen, biochemical, small-molecule microarray, 635/667 nm fluorescence (AID 1153); settings: higher = more signal;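 further: score merges spot fluorescence with signal-to-noise ratio from the scanned slide images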
# [3] = PSAC antagonists in infected red cells, primary screen, cell-based, P. falciparum Indochina, OD700, 1 h (AID 1154); settings: P. falciparum Indochina infected RBC osmotic lysis, higher = more signal, called active from +8 up or from −8 down
# [4] = PSAC antagonists in infected red cells, primary screen, cell-based, P. falciparum Indochina, OD700, 2 h (AID 1155);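 further: lysis reports solute entry through the parasite surface anion channel PSAC; channel blockers reduce lysis of infected cells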; settings: P. falciparum Indochina infected erythrocytes, osmotic lysis OD700; higher = more signal, called active from +8 up or from −8 down
# [5] = osmotic lysis modulators in infected erythrocytes, primary screen, PSAC antagonist project, cell-based, P. falciparum Indochina, OD700, 3 h (AID 1156); settings: higher = more signal, called active from +8 up or from −8 down
# [6] = PSAC antagonists in infected red cells, primary screen, cell-based, P. falciparum Indochina, OD700, 18 h (AID 1157); settings: P. falciparum Indochina infected erythrocytes, osmotic lysis OD700, 18 h; higher = more signal, called active from +8 up or from −8 down
# [7] = modulators of S6 phosphorylation in cells, primary screen, cell-based, A549, cytoblot, luminescence, serum-stimulated (AID 1158); settings: A549 phospho-S6 cytoblot, 5 h, higher = more signal;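 further: serum-stimulated A549 lung adenocarcinoma cells; signal is phosphorylated S6 detected by cytoblot immunostaining with HRP secondary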
# [8] = biological target: NADPH oxidase 2 (Homo sapiens) (UniProt P04839); assay: NOX2-dependent H2O2 signal modulators, primary screen, NOX inhibitor project, cell-based, HEK293-NOX2, PMA-stimulated, Amplex Red fluorescence (AID 1159); settings: 45 min, higher = more signal, called active from +8 up or from −8 down; further: test concentration not given here
# NADPH oxidase 2 (Homo sapiens), sequence (P04839 whole entry, looked up): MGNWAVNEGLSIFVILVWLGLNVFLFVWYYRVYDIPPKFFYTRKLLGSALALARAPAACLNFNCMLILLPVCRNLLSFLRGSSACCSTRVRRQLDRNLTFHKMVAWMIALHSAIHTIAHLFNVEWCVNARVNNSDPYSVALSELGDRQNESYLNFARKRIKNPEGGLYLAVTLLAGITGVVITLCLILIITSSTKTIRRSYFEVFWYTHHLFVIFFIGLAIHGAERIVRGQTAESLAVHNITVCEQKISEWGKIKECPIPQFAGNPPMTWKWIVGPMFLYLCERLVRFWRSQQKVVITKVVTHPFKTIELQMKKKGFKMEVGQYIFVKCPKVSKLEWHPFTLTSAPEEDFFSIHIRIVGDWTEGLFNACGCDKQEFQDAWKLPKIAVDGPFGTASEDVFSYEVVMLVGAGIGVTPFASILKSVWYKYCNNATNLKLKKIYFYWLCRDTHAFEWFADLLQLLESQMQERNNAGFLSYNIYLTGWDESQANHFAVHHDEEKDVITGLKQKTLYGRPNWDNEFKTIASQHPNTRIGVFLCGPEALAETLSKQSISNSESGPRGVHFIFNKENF
# [9] = biological target: NADPH oxidase 4 (Homo sapiens) (UniProt Q9NPH5); assay: NOX4-dependent H2O2 signal modulators, primary screen, NOX inhibitor project, cell-based, HEK293-NOX4, tetracycline-induced, Amplex Red fluorescence (AID 1160); settings: 45 min, higher = more signal, called active from +8 up or from −8 down
# NADPH oxidase 4 (Homo sapiens), sequence (Q9NPH5 whole entry, looked up): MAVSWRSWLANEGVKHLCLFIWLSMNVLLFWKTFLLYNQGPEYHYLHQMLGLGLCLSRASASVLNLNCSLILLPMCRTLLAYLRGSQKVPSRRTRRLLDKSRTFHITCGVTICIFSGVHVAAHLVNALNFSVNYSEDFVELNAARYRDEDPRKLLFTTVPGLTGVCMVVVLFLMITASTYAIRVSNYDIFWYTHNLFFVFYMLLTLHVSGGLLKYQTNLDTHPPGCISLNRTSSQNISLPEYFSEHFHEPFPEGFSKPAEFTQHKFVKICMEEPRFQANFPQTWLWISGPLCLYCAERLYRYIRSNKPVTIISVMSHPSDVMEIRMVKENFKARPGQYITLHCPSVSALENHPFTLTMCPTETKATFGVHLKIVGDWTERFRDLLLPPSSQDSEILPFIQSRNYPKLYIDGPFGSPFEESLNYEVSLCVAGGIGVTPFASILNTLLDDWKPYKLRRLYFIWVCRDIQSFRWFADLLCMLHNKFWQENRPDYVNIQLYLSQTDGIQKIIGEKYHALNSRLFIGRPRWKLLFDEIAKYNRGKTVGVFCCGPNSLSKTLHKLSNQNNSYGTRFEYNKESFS
# [10] = biological target: NADPH oxidase 5 (Homo sapiens) (UniProt Q96PH1); assay: NOX5-dependent H2O2 signal modulators, primary screen, NOX inhibitor project, cell-based, HEK293-NOX5, Amplex Red fluorescence (AID 1161); settings: HEK293-NOX5, ionomycin, 45 min, higher = more signal
# NADPH oxidase 5 (Homo sapiens), sequence (Q96PH1 whole entry, looked up): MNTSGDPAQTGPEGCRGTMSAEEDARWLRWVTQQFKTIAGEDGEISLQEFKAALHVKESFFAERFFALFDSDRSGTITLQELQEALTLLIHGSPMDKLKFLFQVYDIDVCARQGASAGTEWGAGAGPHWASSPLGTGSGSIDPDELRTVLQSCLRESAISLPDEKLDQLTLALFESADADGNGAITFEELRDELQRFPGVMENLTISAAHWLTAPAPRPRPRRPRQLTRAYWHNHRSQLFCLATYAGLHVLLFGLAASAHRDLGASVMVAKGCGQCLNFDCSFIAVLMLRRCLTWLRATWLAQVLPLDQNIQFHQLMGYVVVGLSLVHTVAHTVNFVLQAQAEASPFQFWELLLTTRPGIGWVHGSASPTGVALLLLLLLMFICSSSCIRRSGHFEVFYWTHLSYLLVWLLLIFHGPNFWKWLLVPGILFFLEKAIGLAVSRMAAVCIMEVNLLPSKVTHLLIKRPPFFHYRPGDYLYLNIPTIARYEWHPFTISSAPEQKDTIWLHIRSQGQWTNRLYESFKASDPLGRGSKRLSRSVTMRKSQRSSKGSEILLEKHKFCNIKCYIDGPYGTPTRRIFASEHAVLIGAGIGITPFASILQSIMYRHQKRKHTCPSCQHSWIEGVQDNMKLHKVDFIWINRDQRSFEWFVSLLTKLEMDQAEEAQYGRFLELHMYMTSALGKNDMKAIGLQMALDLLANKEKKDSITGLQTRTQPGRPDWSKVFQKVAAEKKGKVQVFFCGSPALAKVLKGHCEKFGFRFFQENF
# [11] = A549 cell viability effects, profiling panel, calcein-AM fluorescence, 48 h, basal (AID 1162); settings: higher = more signal; further: test concentration not given here
# [12] = adipocyte viability effects, profiling panel, cell-based, 3T3-L1 adipocytes, calcein-AM fluorescence, 48 h, basal (AID 1163); settings: 3T3-L1 adipocytes viability, higher = more signal; further: test concentration not given here
# [13] = HepG2 cell viability effects, profiling panel, calcein-AM fluorescence, 48 h, basal (AID 1164); settings: higher = more signal; further: test concentration not given here
# [14] = MM1S cell viability effects, profiling panel, calcein-AM fluorescence, 48 h, basal (AID 1165); settings: higher = more signal;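 further: viability of MM1S multiple myeloma cells under basal unstimulated conditions; test concentration not given here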
# [15] = basal RPMI8226 viability, no added stimulus, profiling panel, cell-based, calcein-AM fluorescence, 48 h, PK04 Diversity Set (AID 1166); settings: RPMI8226 myeloma viability, higher = more signal;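 further: cells grown under basal conditions without added stimulus; test concentration not given here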
# [16] = basal HepG2 mitochondrial membrane potential changes, profiling panel, cell-based, JC-1 fluorescence, 24 h, 100 nL compound (AID 1167); settings: higher = more signal; further: test concentration not given here
# [17] = basal 3T3-L1 adipocyte mitochondrial potential changes, profiling panel, cell-based, JC-1 fluorescence, 3T3-L1 adipocytes, 24 h, 100 nL compound (AID 1168); settings: JC-1 mitochondrial fluorescence, higher = more signal, called active from +8 up or from −8 down; further: test concentration not given here
# [18] = basal RPMI8226 mitochondrial membrane potential changes, profiling panel, cell-based, JC-1 fluorescence, 24 h, 100 nL compound (AID 1169); settings: RPMI8226 myeloma, JC-1 mitochondrial potential fluorescence, higher = more signal; further: test concentration not given here
# [19] = basal MM1S mitochondrial membrane potential changes, profiling panel, cell-based, JC-1 fluorescence, 24 h, 100 nL compound (AID 1170); settings: higher = more signal; further: test concentration not given here
# [20] = A549 lung cancer cell viability effects, profiling panel, resazurin fluorescence, 24 h, PK04 Diversity Set (AID 1171); settings: higher = more signal, called active from +8 up or from −8 down; further: test concentration not given here
SMILES,z-score [1],composite z-score [2],z-score [3],z-score [4],z-score [5],z-score [6],z-score [7],z-score [8],z-score [9],z-score [10],z-score [11],z-score [12],z-score [13],z-score [14],z-score [15],z-score [16],z-score [17],z-score [18],z-score [19],z-score [20]
CCCNC(=O)OC[C@H]1O[C@H](CCON=C[C@@H](OC)[C@H](C)C=CCC(=O)OC)C=C[C@@H]1Oc1ccc(OC)cc1,-0.042 (inactive),0.0889,4.4 (inactive),0.143 (inactive),-0.0652 (inactive),0.368 (inactive),0.0604,-1.56 (inactive),0.00725 (inactive),-2.76,0.0666,0.764,0.97,-0.902,0.122,-0.12,-0.277 (inactive),0.0719,-0.118,1.2 (inactive)
CO[C@H]1COC(=O)[C@@H]2CCCN2C(=O)CC=C[C@@H](C)[C@H](OC)COC(=O)CC=C[C@@H]1C,0.604 (inactive),-0.0974,-0.0558 (inactive),-1.3 (inactive),-0.464 (inactive),-1.7 (inactive),2.35,-0.331 (inactive),0.631 (inactive),0.557,0.346,1.04,1.01,0.292,0.84,1.23,0.252 (inactive),-1.13,1.16,0.287 (inactive)
COC(=O)C1=CCC(c2cccc(Cl)c2)O1 (stereo not given),-0.367 (inactive),-0.0111,11.4 (active),-0.39 (inactive),0.784 (inactive),-0.963 (inactive),0.61,-3.94 (inactive),-1.6 (inactive),-4.15,-0.787,-0.0098,-1.14,0.233,-0.783,-0.549,0.00619 (inactive),-0.757,-0.428,0.107 (inactive)
N#Cc1ccc(NN2C(C(O)c3cccc4ccccc34)C=CC3C(=O)N(c4ccccc4)C(=O)C32)cc1 (stereo not given),-0.499 (inactive),0.696,12.6 (active),2.68 (inactive),1.33 (inactive),1.44 (inactive),-0.067,-1.58 (inactive),-3.65 (inactive),-3.57,-0.762,-0.506,1.52,0.0966,0.224,-0.452,0.226 (inactive),-0.312,-0.0109,0.325 (inactive)
CC(C)(C)OC(=O)CC[C@]1(C(N)=O)COC(c2ccc(OCCCO)cc2)=N1,0.311 (inactive),0.802,0.75 (inactive),-0.267 (inactive),0.295 (inactive),0.0515 (inactive),-0.777,0.381 (inactive),-0.585 (inactive),0.612,0.371,0.0132,0.0668,0.909,-0.881,-0.143,-0.0265 (inactive),0.484,-0.284,-1.05 (inactive)
CC(=O)OC[C@H]1O[C@H](CC=NOC[C@@H](C)[C@H](OCc2ccccc2)C(C)C)C=C[C@@H]1OC(C)=O,-0.0083 (inactive),-0.101,1.25 (inactive),0.766 (inactive),0.712 (inactive),0.343 (inactive),-0.0212,-0.401 (inactive),-0.344 (inactive),-2.35,-0.878,-0.612,-1.02,-0.886,0.128,-0.713,-1.71 (inactive),1.17,-0.482,0.286 (inactive)
COCC(=C=CC[C@@H](O)c1ccccc1OCCO)CCO,0.825 (inactive),-0.0501,2.69 (inactive),-0.0233 (inactive),0.454 (inactive),0.16 (inactive),0.613,1.64 (inactive),0.992 (inactive),-0.132,1.31,0.177,0.792,0.699,0.551,0.429,0.432 (inactive),-0.631,0.918,0.675 (inactive)
O=C(NN=C1C[C@@H](O)[C@@H](O)[C@@H]2[C@@H]3C(=O)N(c4cccc(Oc5ccccc5)c4)C(=O)[C@@H]3CC[C@H]12)OCc1ccccc1,-0.155 (inactive),0.0406,2.26 (inactive),1.1 (inactive),2.32 (inactive),0.527 (inactive),-0.738,1.25 (inactive),0.056 (inactive),0.825,-0.207,-0.205,-0.943,0.693,-0.363,0.559,-1.15 (inactive),0.0901,-0.0387,-0.103 (inactive)
C[C@@H]1CC[C@H]2C(=O)O[C@H](COc3ccc(C(C)(C)C)cc3)CN2[C@H]1c1ccc(Br)cc1,-0.425 (inactive),-0.279,0.813 (inactive),0.538 (inactive),-0.082 (inactive),0.343 (inactive),-0.53,0.0709 (inactive),-1.99 (inactive),0.568,1.29,0.0543,0.0624,-0.232,-0.0964,-1.12,-0.204 (inactive),-0.132,0.621,1.19 (inactive)
COC(=O)CC=C[C@H](C)[C@H](CO)NS(=O)(=O)c1ccc(C)cc1,-1.48 (inactive),-0.221,0.251 (inactive),-0.085 (inactive),-0.206 (inactive),-0.119 (inactive),-0.497,1.48 (inactive),0.227 (inactive),-0.484,-0.595,0.41,-0.392,0.165,0.364,-0.976,-0.0535 (inactive),-0.49,0.604,-0.711 (inactive)
CCCC[C@@H](O)C1=C(C)C[C@H]2C(=O)N(Cc3ccccc3)C(=O)[C@H]2[C@H]1CO,0.969 (inactive),0.0736,2.44 (inactive),-0.252 (inactive),-0.347 (inactive),0.206 (inactive),0.431,-0.789 (inactive),0.358 (inactive),-0.0632,0.35,0.356,-0.0592,-0.0699,1.09,0.579,0.164 (inactive),-0.0812,-0.785,0.453 (inactive)
CCOC(=O)[C@H](Cc1ccccc1)NC(=O)CCC1CC(OC(=O)NCc2ccc3c(c2)OCO3)CC2(CCCC(COC(=O)NCC(c3ccccc3)c3ccccc3)O2)O1 (stereo not given in full),1.13 (inactive),-0.0046,13.8 (active),4.29 (inactive),0.394 (inactive),1.3 (inactive),0.0394,-0.742 (inactive),0.406 (inactive),0.491,1.85,-0.683,-0.538,-3.38,-3.61,1.37,-0.717 (inactive),-0.77,-1.95,0.174 (inactive)
COC(=O)CC=C[C@@H](C)[C@@H](C=NO[C@H](C)c1cn([C@@H]2COC[C@H]2O)nn1)OC,0.319 (inactive),-0.0003,0.813 (inactive),0.499 (inactive),0.5 (inactive),0.415 (inactive),0.502,-0.0191 (inactive),0.488 (inactive),-0.0693,0.947,-0.0678,0.185,0.415,-0.507,1.2,-0.39 (inactive),0.146,-0.469,-0.567 (inactive)
CCOC(=O)[C@H](Cc1ccccc1)NC(=O)CCC1CC(OC(=O)NCc2ccc3c(c2)OCO3)CC2(CCCC(COC(=O)NCC3CCCCC3)O2)O1 (stereo not given in full),-0.251 (inactive),0.171,0.732 (inactive),0.45 (inactive),-0.235 (inactive),0.297 (inactive),0.236,1.51 (inactive),0.737 (inactive),0.909,0.0417,-0.0963,-0.264,-2.06,-2.09,1.84,-0.0648 (inactive),-0.00903,-0.306,1.02 (inactive)
CCCCCCc1nc(CCCc2cc3c(c(CCCCCC)n2)[Si](C(C)C)(C(C)C)O[C@H]3c2ccccc2)cc2c1[Si](C(C)C)(C(C)C)O[C@H]2c1ccccc1,-1.58 (inactive),-0.244,0.963 (inactive),0.165 (inactive),0.97 (inactive),0.0888 (inactive),-0.415,-4.87 (inactive),0.859 (inactive),-1.07,1.4,-0.352,-0.17,-0.374,-0.966,0.903,0.774 (inactive),-0.308,0.396,1.09 (inactive)
CC(C)(C)N1C(=O)[C@H]2[C@H]3[C@H](O)[C@H](O)CC(=NO[C@@H]4O[C@H](CO)[C@@H](O)[C@H](O)[C@H]4O)[C@@H]3CC[C@H]2C1=O,0.383 (inactive),-0.147,1.13 (inactive),0.0656 (inactive),-0.689 (inactive),0.106 (inactive),-0.345,1.01 (inactive),-0.022 (inactive),-2.07,-0.504,0.346,0.302,-0.739,-0.666,-2.11,-0.404 (inactive),-0.018,-1.03,-0.461 (inactive)
O=C1C[C@@H](O)[C@@H](O)[C@@H]2[C@@H]3C(=O)N(C4CCCCC4)C(=O)[C@@H]3CC[C@H]12,-0.246 (inactive),-0.103,1.27 (inactive),0.775 (inactive),-0.059 (inactive),0.423 (inactive),0.403,-1.6 (inactive),0.386 (inactive),-0.883,0.18,0.0589,0.0702,-0.148,-0.189,-0.401,-0.364 (inactive),0.0892,-0.354,0.386 (inactive)
COc1ccc([Si](C)(C)[C@H]2[C@H](CCO)O[C@@]3(C(=O)N(Cc4cccc(NC(=O)[C@H](C)O)c4)c4ccccc43)[C@@H]2C)cc1,0.868 (inactive),0.19,19.7 (active),5.46 (inactive),0.334 (inactive),1.8 (inactive),0.993,-4.7 (inactive),0.621 (inactive),-1.31,-2.82,-0.401,-4.52,-2.63,-4.36,-2.89,1.46 (inactive),-1.02,-2.35,-4.28 (inactive)
